# Data as given in PubChem BioAssay (Tox21).
# Inconclusive results are not listed. Values without a mark were called inactive. The call rests on the fitted dose curve; in most records, active means well fitted cell-killing curve with a large enough effect in the repeat runs; inconclusive means weak or mixed curves, or effect the other way; inactive means no such curve, though single readings can be large or run the other way.
# Experiment: qHTS assay to identify small molecule antagonists of the vitamin D receptor (VDR) signaling pathway - cell viability counter screen (AID 743225); further: nearly all actives have a fitted effect of over 50% in size
# Conditions: VDR-bla HEK293T viability, CellTiter-Glo luminescence, 16 h; series mostly up to 61 µM; viability change, negative = cytotoxic: at the top concentration
# From the text: U.S. Tox21 Program National Center for Advancing Translational Sciences [NCATS] NIH Chemical Genomics Center [NCGC] U.S. Environmental Protection Agency [EPA] National Institutes of Environmental Health Sciences [NIEHS] National Toxicology Program [NTP] U.S. Food and Drug Administration [FDA] Tox21 Assay Overview: The vitamin D receptor (VDR), a member of nuclear hormone receptor superfamily, plays a critical role in calcium homeostasis and bone metabolism. It is also involved in cell differentiation and growth, and thrombogenicity. To identify the compounds that inhibit VDR signaling, the VDR-UAS-bla HEK 293T cell line (Invitrogen, Carlsbad, CA, USA) containing a beta-lactamase reporter gene under the control of an upstream activator sequence (UAS) was used to screen the Tox21 10K compound library. The cytotoxicity of the Tox21 compound library against the VDR-bla cell line was tested in parallel by measuring the cell viability using CellTiter-Glo assay (Promega, Madison, WI) in the same wells.
# Tox21 Assay Protocol Summary: VDR-bla cells were dispensed at 2,000 cells/5 uL of assay medium per well into black wall/clear-bottom 1536-well plates using a Multidrop Combi (Thermo Fisher Scientific, Waltham, MA) dispenser. After the assay plates were incubated at a 37C and 5% CO2 for 4 h, 23 nL of compounds dissolved in DMSO, positive controls or DMSO only was transferred to the assay plate by a Pintool station (Kalypsys, San Diego, CA), followed by addition of 1 uL of 1-alpha, 25-Dihydroxy Vitamin D3 (3 nM, final concentration in the wells) using a Bioraptr Flying Reagent Dispenser (FRD) workstation (Beckman Coulter, Indianapolis, IN). The plates were incubated at 37C and 5% CO2 for 16 h, and then 1 uL of LiveBLAzerTM B/G FRET substrate was added using a Bioraptr FRD. The plates were incubated at room temperature for 2 h and fluorescence intensity was measured by an Envision plate reader (PerkinElmer, Shelton, CT). For cell viability readout that measures cytotoxicity, 3 ul/well of CellTiter-Glo reagent was added into the assay plates using a Bioraptr FRD. After 30 min incubation at room temperature, the luminescence intensity in the plates was measured using a ViewLux plate reader (PerkinElmer).
# On the % scale 0 is the no-effect control and ±100 the full control effect.
row,Structure (SMILES),"viability change, negative = cytotoxic"
1,CC(C)c1cc(C(C)C)cc(C(C)C)c1,7.15%
2,Cc1cccc(N)n1,2.99% [at 78.8 µM]
3,C/C(=N\O)c1ccc(OCC(=O)N2CCCCC2)cc1,2.9%
4,CC(=O)c1c(C)cc(C(C)(C)C)cc1C,-27.1%
5,CC[N+](C)(CC)CC,0.222%
6,NC[C@H]1O[C@H](O[C@H]2[C@H](O)[C@@H](O[C@H]3O[C@H](CO)[C@@H](O)[C@H](N)[C@H]3O)[C@H](N)C[C@@H]2N)[C@H](N)[C@@H](O)[C@@H]1O,2.39% [at 28.5 µM]
7,CC(=O)SC[C@@H](C)C(=O)N1CCC[C@H]1C(=O)N[C@@H](Cc1ccccc1)C(=O)O,-2.29%
8,O=C1Nc2ccccc2C1=O,-16.5%
9,CCOC(=O)CN1CCCC1=O,1.84%
10,Clc1ccc2c(c1)Nc1ccccc1S2,0.941%
11,CC(CN1CC(=O)NC(=O)C1)N1CC(=O)NC(=O)C1 (stereo not given),5.06%
12,CC(C)(C)OC=O,-1.49% [at 78.8 µM]
13,N=C(N)N,4.25%
14,CC(C)(O)c1ccc(C(C)(C)O)cc1,8.34%
15,C=C(C)C(=O)OCCOC1CC2CC1C1C=CCC21 (stereo not given),-5.76% [at 78.8 µM]
16,O=P(O)(O)C(O)(Cc1cccnc1)P(=O)(O)O,2.38%
17,CCCCCCCC(=O)N(C)C,2.08%
18,Clc1cc(Cl)c(Cl)c(Cl)c1Cl,-0.761%
19,CN(C)CCc1c[nH]c2ccc(CS(=O)(=O)N3CCCC3)cc12,1.23%
20,CCCCC(O)/C=C(C)/C=C/C=C/C(=O)N1CCCC1=O (stereo not given),-12.7%

row,Structure (SMILES),"viability change, negative = cytotoxic"
1,CC(O)C(CO)C(C)O (stereo not given),-6.45% [at 78.8 µM]
2,C/C=C(\C)C=O,4.07% [at 78.8 µM]
3,O=C(c1ccccc1)c1cccc(O)c1,-6.42% [at 78.8 µM]
4,CC1=C(O)C(=O)CO1,2.85%
5,CO/N=C(\C(=O)O)c1csc(NC(=O)CCl)n1,9.95%
6,CCCCCCC(=O)c1ccccc1,2.89%
7,CC(=O)Nc1ccc(S(=O)(=O)Nc2cc(C)on2)cc1,-1.07%
8,N=C(N)S(=O)O,4.5%
9,NC(=O)CC[C@@H](N)C(=O)O,-2.33%
10,CC(CC(=O)Cl)CC(C)(C)C (stereo not given),-1.46% [at 78.8 µM]
11,COc1ccccc1N1CCN(CC(O)COc2cc(OC)c(OC)c(OC)c2)CC1 (stereo not given),-4.62%
12,O=C(O)P(=O)(O)O,-3.76%
13,CC/C=C/CCCCCCCCCCOC(C)=O,4.39%
14,CC(=O)OCC(=O)[C@@]1(O)CC[C@H]2[C@@H]3CCC4=CC(=O)C=C[C@]4(C)[C@H]3[C@@H](O)C[C@@]21C,0.467%
15,C[C@@H]1CCC[C@H](C)N1CCCC(O)(c1ccccc1)c1ccccn1 (stereo not given in full),-19.5%
16,COc1cc(NS(=O)(=O)c2ccc(N)cc2)ncn1,0.417%
17,Cc1cc(=O)oc2cc(O[C@@H]3SC[C@@H](O)[C@H](O)[C@H]3O)ccc12,10.6%
18,O=CN1CCCCC1,9.71%
19,CCOC(=O)CC(C(C)=O)C(C)=O,-0.759%
20,CC(C)(Sc1cc(C(C)(C)C)c(O)c(C(C)(C)C)c1)Sc1cc(C(C)(C)C)c(O)c(C(C)(C)C)c1,-1.27%
